# Laboratory results from publication PMC11062922 (Nature Chemical Biology, 2023).
# Like-named read-outs stand apart in the source and are kept apart here.
# What was measured:
# CDK4 = system: CDK4; parameters: species or system human, MV4-11 + K-562 + COLO205 + SK-N-BE2 + OVCAR-8; conditions: read-out: apparent Kd; compound concentrations:100 nM and 1000 nM (sheet 'Samples'); n = 1
# NNT = system: NNT; parameters: species or system human, MV4-11 + K-562 + COLO205 + SK-N-BE2 + OVCAR-8; conditions: read-out: apparent Kd; compound concentrations:100 nM and 1000 nM (sheet 'Samples'); n = 1
# CDK6 = system: CDK6; parameters: species or system human, MV4-11 + K-562 + COLO205 + SK-N-BE2 + OVCAR-8; conditions: read-out: apparent Kd, n = 1
# FYN = system: FYN; parameters: species or system human, MV4-11 + K-562 + COLO205 + SK-N-BE2 + OVCAR-8; conditions: read-out: apparent Kd; compound concentrations:100 nM and 1000 nM (sheet 'Samples'); n = 1
# MAP2K2 = system: MAP2K2; parameters: species or system human, MV4-11 + K-562 + COLO205 + SK-N-BE2 + OVCAR-8; conditions: read-out: apparent Kd; compound concentrations:100 nM and 1000 nM (sheet 'Samples'); n = 1
# MAPK14 = system: MAPK14; parameters: species or system human, MV4-11 + K-562 + COLO205 + SK-N-BE2 + OVCAR-8; conditions: read-out: apparent Kd, n = 1
# PI4KA = system: PI4KA; parameters: species or system human, MV4-11 + K-562 + COLO205 + SK-N-BE2 + OVCAR-8; conditions: read-out: apparent Kd; compound concentrations:100 nM and 1000 nM (sheet 'Samples'); n = 1
# PIK3C2A = system: PIK3C2A; parameters: species or system human, MV4-11 + K-562 + COLO205 + SK-N-BE2 + OVCAR-8; conditions: read-out: apparent Kd; compound concentrations:100 nM and 1000 nM (sheet 'Samples'); n = 1
# PIK3C3 = system: PIK3C3; parameters: species or system human, MV4-11 + K-562 + COLO205 + SK-N-BE2 + OVCAR-8; conditions: read-out: apparent Kd; compound concentrations:100 nM and 1000 nM (sheet 'Samples'); n = 1
# PIK3CB = system: PIK3CB; parameters: species or system human, MV4-11 + K-562 + COLO205 + SK-N-BE2 + OVCAR-8; conditions: read-out: apparent Kd; compound concentrations: 100 nM and 1000 nM (sheet 'Samples'), CATDS: 0.44243244506727197; n = 1
# PIK3CD = system: PIK3CD; parameters: species or system human, MV4-11 + K-562 + COLO205 + SK-N-BE2 + OVCAR-8; conditions: read-out: apparent Kd, compound concentrations: 100 nM and 1000 nM (sheet 'Samples'), n = 1
# PIM2 = system: PIM2; parameters: species or system human, MV4-11 + K-562 + COLO205 + SK-N-BE2 + OVCAR-8; conditions: read-out: apparent Kd; compound concentrations:100 nM and 1000 nM (sheet 'Samples'); n = 1
# PRKDC = system: PRKDC; parameters: species or system human, MV4-11 + K-562 + COLO205 + SK-N-BE2 + OVCAR-8; conditions: read-out: apparent Kd; compound concentrations:100 nM and 1000 nM (sheet 'Samples'); n = 1
# RIOK2 = system: RIOK2; parameters: species or system human, MV4-11 + K-562 + COLO205 + SK-N-BE2 + OVCAR-8; conditions: read-out: apparent Kd, n = 1
# VDAC3 = system: VDAC3; parameters: species or system human, MV4-11 + K-562 + COLO205 + SK-N-BE2 + OVCAR-8; conditions: read-out: apparent Kd; compound concentrations:100 nM and 1000 nM (sheet 'Samples'); n = 1
# CDK9 = system: CDK9; parameters: species or system human, MV4-11 + K-562 + COLO205 + SK-N-BE2 + OVCAR-8; conditions: read-out: apparent Kd; compound concentrations:100 nM and 1000 nM (sheet 'Samples'); n = 1
# NEK3 = system: NEK3; parameters: species or system human, MV4-11 + K-562 + COLO205 + SK-N-BE2 + OVCAR-8; conditions: read-out: apparent Kd; compound concentrations:100 nM and 1000 nM (sheet 'Samples'); n = 1
# ERCC2 = system: ERCC2; parameters: species or system human, MV4-11 + K-562 + COLO205 + SK-N-BE2 + OVCAR-8; conditions: read-out: apparent Kd; compound concentrations: 100 nM and 1000 nM (sheet 'Samples'), CATDS: 8.00195217918135E-2; n = 1
# ILK = system: ILK; parameters: species or system human, MV4-11 + K-562 + COLO205 + SK-N-BE2 + OVCAR-8; conditions: read-out: apparent Kd; compound concentrations: 100 nM and 1000 nM (sheet 'Samples'), CATDS: 9.2277554070836695E-2; n = 1
# IRAK1 = system: IRAK1; parameters: species or system human, MV4-11 + K-562 + COLO205 + SK-N-BE2 + OVCAR-8; conditions: read-out: apparent Kd; compound concentrations: 100 nM and 1000 nM (sheet 'Samples'), CATDS: 0.100374426884943; n = 1
# MAPK11 = system: MAPK11; parameters: species or system human, MV4-11 + K-562 + COLO205 + SK-N-BE2 + OVCAR-8; conditions: read-out: apparent Kd; compound concentrations: 100 nM and 1000 nM (sheet 'Samples'), CATDS: 0.114875582953057; n = 1
# NQO1 = system: NQO1; parameters: species or system human, MV4-11 + K-562 + COLO205 + SK-N-BE2 + OVCAR-8; conditions: read-out: apparent Kd; compound concentrations: 100 nM and 1000 nM (sheet 'Samples'), CATDS: 0.102757075513336; n = 1
# PRKCQ = system: PRKCQ; parameters: species or system human, MV4-11 + K-562 + COLO205 + SK-N-BE2 + OVCAR-8; conditions: read-out: apparent Kd; compound concentrations: 100 nM and 1000 nM (sheet 'Samples'), CATDS: 8.2854130075837501E-2; n = 1
# CDKL5 = system: CDKL5; parameters: species or system human, MV4-11 + K-562 + COLO205 + SK-N-BE2 + OVCAR-8; conditions: read-out: apparent Kd; compound concentrations: 100 nM and 1000 nM (sheet 'Samples'), CATDS: 0.10582240505262699; n = 1
# CLK1 = system: CLK1; parameters: species or system human, MV4-11 + K-562 + COLO205 + SK-N-BE2 + OVCAR-8; conditions: read-out: apparent Kd, compound concentrations: 100 nM and 1000 nM (sheet 'Samples'), n = 1
# CLK4 = system: CLK4; parameters: species or system human, MV4-11 + K-562 + COLO205 + SK-N-BE2 + OVCAR-8; conditions: read-out: apparent Kd, compound concentrations: 100 nM and 1000 nM (sheet 'Samples'), n = 1
# ERN2 = system: ERN2; parameters: species or system human, MV4-11 + K-562 + COLO205 + SK-N-BE2 + OVCAR-8; conditions: read-out: apparent Kd; compound concentrations: 100 nM and 1000 nM (sheet 'Samples'), CATDS: 0.122228474485695; n = 1
# GSK3A = system: GSK3A; parameters: species or system human, MV4-11 + K-562 + COLO205 + SK-N-BE2 + OVCAR-8; conditions: read-out: apparent Kd; compound concentrations: 100 nM and 1000 nM (sheet 'Samples'), CATDS: 0.15449009445540701; n = 1
# GSK3B = system: GSK3B; parameters: species or system human, MV4-11 + K-562 + COLO205 + SK-N-BE2 + OVCAR-8; conditions: read-out: apparent Kd; compound concentrations: 100 nM and 1000 nM (sheet 'Samples'), CATDS: 0.15136404639572901; n = 1
# PAK4 = system: PAK4; parameters: species or system human, MV4-11 + K-562 + COLO205 + SK-N-BE2 + OVCAR-8; conditions: read-out: apparent Kd; compound concentrations: 100 nM and 1000 nM (sheet 'Samples'), CATDS: 0.121686694160256; n = 1
# Q6ZSR9 = Q6ZSR9 (human, UniProt Q6ZSR9); parameters: species or system MV4-11 + K-562 + COLO205 + SK-N-BE2 + OVCAR-8; conditions: read-out: apparent Kd; compound concentrations: 100 nM and 1000 nM (sheet 'Samples'), CATDS: 0.110463614954163; n = 1
# Sequence of Q6ZSR9 (Q6ZSR9 whole entry, looked up): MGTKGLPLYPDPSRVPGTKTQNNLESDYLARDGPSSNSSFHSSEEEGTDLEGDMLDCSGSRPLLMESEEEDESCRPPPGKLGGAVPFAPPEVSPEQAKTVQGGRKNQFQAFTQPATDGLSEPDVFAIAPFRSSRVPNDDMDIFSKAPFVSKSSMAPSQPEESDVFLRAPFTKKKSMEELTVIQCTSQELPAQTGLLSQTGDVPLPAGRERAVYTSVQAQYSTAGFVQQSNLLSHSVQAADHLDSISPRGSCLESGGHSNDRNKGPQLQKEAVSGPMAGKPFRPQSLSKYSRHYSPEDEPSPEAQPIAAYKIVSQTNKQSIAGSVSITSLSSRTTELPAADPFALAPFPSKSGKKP
# CLK2 = system: CLK2; parameters: species or system human, MV4-11 + K-562 + COLO205 + SK-N-BE2 + OVCAR-8; conditions: read-out: apparent Kd; compound concentrations: 100 nM and 1000 nM (sheet 'Samples'), CATDS: 8.8411635671529196E-2; n = 1
# DYRK1A = system: DYRK1A; parameters: species or system human, MV4-11 + K-562 + COLO205 + SK-N-BE2 + OVCAR-8; conditions: read-out: apparent Kd; compound concentrations: 100 nM and 1000 nM (sheet 'Samples'), CATDS: 7.2131324717133599E-2; n = 1
# GAK = system: GAK; parameters: species or system human, MV4-11 + K-562 + COLO205 + SK-N-BE2 + OVCAR-8; conditions: read-out: apparent Kd; compound concentrations: 100 nM and 1000 nM (sheet 'Samples'), CATDS: 0.20480817101344501; n = 1
# JAK1 = system: JAK1; parameters: species or system human, MV4-11 + K-562 + COLO205 + SK-N-BE2 + OVCAR-8; conditions: read-out: apparent Kd; compound concentrations: 100 nM and 1000 nM (sheet 'Samples'), CATDS: 8.1370183106340005E-2; n = 1
# PI4KB = system: PI4KB; parameters: species or system human, MV4-11 + K-562 + COLO205 + SK-N-BE2 + OVCAR-8; conditions: read-out: apparent Kd; compound concentrations: 100 nM and 1000 nM (sheet 'Samples'), CATDS: 0.120056979351962; n = 1
# PIK3C2B = system: PIK3C2B; parameters: species or system human, MV4-11 + K-562 + COLO205 + SK-N-BE2 + OVCAR-8; conditions: read-out: apparent Kd; compound concentrations: 100 nM and 1000 nM (sheet 'Samples'), CATDS: 8.8068304969215402E-2; n = 1
# TNIK = system: TNIK; parameters: species or system human, MV4-11 + K-562 + COLO205 + SK-N-BE2 + OVCAR-8; conditions: read-out: apparent Kd; compound concentrations: 100 nM and 1000 nM (sheet 'Samples'), CATDS: 8.7825927191877803E-2; n = 1
# [1] = compound concentrations:100 nM and 1000 nM (sheet 'Samples')
smiles,measurement,setting,value
O=C1NC(=O)C(c2ccc(Cl)cc2)=C1Nc1ccc(O)cc1 [SB-340867],potency estimated from few doses,CDK4,1970 nM
same,potency estimated from few doses,NNT,1720 nM
O=c1cc(N2CCOCC2)nc2n(Cc3cccc(F)c3)ccn12 [GSK2297430A],potency estimated from few doses,CDK6; [1],2000 nM
same,potency estimated from few doses,FYN,1140 nM
same,potency estimated from few doses,MAP2K2,1780 nM
same,potency estimated from few doses,MAPK14; [1],1450 nM
same,potency estimated from few doses,PI4KA,1610 nM
same,potency estimated from few doses,PIK3C2A,2440 nM
same,potency estimated from few doses,PIK3C3,235 nM
same,potency estimated from few doses,PIK3CB,31.5 nM
same,potency estimated from few doses,PIK3CD; CATDS: 0.27438684743153402,68.1 nM
same,potency estimated from few doses,PIM2,1670 nM
same,potency estimated from few doses,PRKDC,1130 nM
same,potency estimated from few doses,RIOK2; [1],1490 nM
same,potency estimated from few doses,VDAC3,1830 nM
Nc1n[nH]c2cnc(-c3ccccc3)cc12 [SB-642124-AAA],potency estimated from few doses,CDK9,1400 nM
same,potency estimated from few doses,NEK3,1820 nM
Cl.Nc1c(C(=O)c2cccc(-c3cccnc3)c2)cnn1-c1ccc(F)cc1 [RO1162529-002],potency estimated from few doses,"CDK6; compound concentrations: 100 nM and 1000 nM (sheet 'Samples'), CATDS: 9.94086879029107E-2",1190 nM
same,potency estimated from few doses,ERCC2,2030 nM
same,potency estimated from few doses,ILK,1410 nM
same,potency estimated from few doses,IRAK1,1160 nM
same,potency estimated from few doses,MAPK11,877 nM
same,potency estimated from few doses,"MAPK14; compound concentrations: 100 nM and 1000 nM (sheet 'Samples'), CATDS: 9.0546615649564399E-2",1470 nM
same,potency estimated from few doses,NQO1,1100 nM
same,potency estimated from few doses,PIK3CD; CATDS: 0.395344018245397,126 nM
same,potency estimated from few doses,PRKCQ,1850 nM
same,potency estimated from few doses,"RIOK2; compound concentrations: 100 nM and 1000 nM (sheet 'Samples'), CATDS: 7.9590231457497898E-2",2060 nM
Cn1cc(C2=C(c3cn(C)c4c([N+](=O)[O-])cccc34)C(=O)NC2=O)c2ccccc21 [RO0317452-000],potency estimated from few doses,CDKL5,2010 nM
same,potency estimated from few doses,CLK1; CATDS: 0.119262646968794,1520 nM
same,potency estimated from few doses,CLK4; CATDS: 0.13099506977266501,1260 nM
same,potency estimated from few doses,ERN2,1450 nM
same,potency estimated from few doses,GSK3A,933 nM
same,potency estimated from few doses,GSK3B,967 nM
same,potency estimated from few doses,PAK4,1460 nM
same,potency estimated from few doses,Q6ZSR9,1810 nM
Cl.O=C1Nc2ccc(-c3cccnc3)cc2C1=Cc1cc(Br)c(O)c(Br)c1 [GW2429374A],potency estimated from few doses,CLK1; CATDS: 0.24190894696409601,75.2 nM
same,potency estimated from few doses,CLK2,766 nM
same,potency estimated from few doses,CLK4; CATDS: 0.28990629676542801,56.3 nM
same,potency estimated from few doses,DYRK1A,1760 nM
same,potency estimated from few doses,GAK,100 nM
same,potency estimated from few doses,JAK1,1030 nM
same,potency estimated from few doses,PI4KB,315 nM
same,potency estimated from few doses,PIK3C2B,777 nM
same,potency estimated from few doses,TNIK,784 nM
